Source: PubChem BioAssay (NCATS)
Inconclusive results are not listed. Activity calls are given as the source filed them. Calls come from the whole dose curve; as a rule, active = well fitted cell-killing curve with a large enough effect; inconclusive = small, poorly fitted or top-dose-only effect, or effect the other way; inactive = flat fitted curve, though single readings scatter.

What was measured:
Test in all cases: Primary qHTS to identify gynecologic anti-cancer compounds using libraries of approved drugs and bioactive compounds (AID 1345084); note: nearly all actives have a fitted effect of over 55% in size
C33A = conditions: Gynecologic cancer cell panel viability, ATPlite luminescence, 48 h; series mostly up to 57.5 µM
Method in brief: (§1)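 Cells, 1,000 per well, were allowed to settle for 16 h at 37 C before compound addition. Five concentrations were tested for 48 h, and viability was read by ATPlite luminescence after 15 min at room temperature.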

CASKI = conditions: Gynecologic cancer cell panel viability, ATPlite luminescence, 48 h; series mostly up to 57.5 µM
Method in brief: as §1

Es-2 = conditions: Gynecologic cancer cell panel viability, ATPlite luminescence, 48 h; series mostly up to 57.5 µM
Method in brief: as §1

HeLa = conditions: Gynecologic cancer cell panel viability, ATPlite luminescence, 48 h; series mostly up to 57.5 µM
Method in brief: as §1

Hek293T = conditions: Gynecologic cancer cell panel viability, ATPlite luminescence, 48 h, control line for the selectivity index; series mostly up to 57.5 µM
Method in brief: as §1

JEG-3 = conditions: Gynecologic cancer cell panel viability, ATPlite luminescence, 48 h; series mostly up to 57.5 µM
Method in brief: as §1

OV90 = conditions: Gynecologic cancer cell panel viability, ATPlite luminescence, 48 h; series mostly up to 57.5 µM
Method in brief: as §1

PA-1 = conditions: Gynecologic cancer cell panel viability, ATPlite luminescence, 48 h; series mostly up to 57.5 µM
Method in brief: as §1

SKOV3 = conditions: Gynecologic cancer cell panel viability, ATPlite luminescence, 48 h; series mostly up to 57.5 µM
Method in brief: as §1

Tov-21-G = conditions: Gynecologic cancer cell panel viability, ATPlite luminescence, 48 h; series mostly up to 57.5 µM
Method in brief: as §1

Tov112D = conditions: Gynecologic cancer cell panel viability, ATPlite luminescence, 48 h; series mostly up to 57.5 µM
Method in brief: as §1

Measured: Potency

Cc1noc(=O)c2ccc(NC(=O)C(O)(CC(C)(C)c3cccc4c3OCC4)C(F)(F)F)cc12 (stereo not given)
inactive: all assays above

CC(=O)O[C@H]1C[C@@](O)(C(C)C)C2[C@@H](OC(=O)c3ccc(O)cc3)C[C@@]3(C)O[C@H]3C[C@]21C (stereo not given in full)
not listed: SKOV3
inactive: all other assays above

C/C=C/C1=CC2=C(CO1)C(=O)C(C)(O)C(OC(=O)c1c(C)cc(OC)cc1O)C2 (stereo not given)
not listed: SKOV3
inactive: all other assays above

CC1=CCC2C(C)(C)CCC[C@]2(C)[C@@]12CC[C@](C)(CC(=O)O)O2 (stereo not given in full)
not listed: SKOV3
inactive: all other assays above

NC(=O)C(CCC(F)(F)F)N(Cc1ccc(-c2ncon2)cc1F)S(=O)(=O)c1ccc(Cl)cc1 (stereo not given)
inactive: all assays above

CC(C)=CCC/C(C)=C/CO[C@@H]1O[C@H](CO)[C@@H](O)[C@H](O)[C@H]1O
not listed: SKOV3
inactive: all other assays above

C[C@@]12CC[C@@H]3[C@@](CC[C@H]4[C@@]3(C)CCC[C@@]4(C)C(=O)O)(CC1=O)C2
inactive: all assays above

C[C@@H]1CC[C@]2(C(=O)O)CC[C@]3(C)C(=CCC4[C@@]5(C)C[C@@H](O)[C@H](O)[C@@](C)(CO)C5CC[C@]43C)C2[C@]1(C)O (stereo not given in full)
not listed: SKOV3
inactive: all other assays above

C=C[C@]1(C)C[C@H](O)[C@@H]2[C@H](OC(=O)[C@@H]2C)C1/C(C)=C/O[C@@H]1O[C@H](CO)[C@@H](O)[C@H](O)[C@H]1O (stereo not given in full)
not listed: PA-1
inactive: all other assays above

CCOC(=O)C(CCc1ccccc1)NC(C)C(=O)N1C(=O)N(C)CC1C(=O)O (stereo not given)
not listed: PA-1
inactive: all other assays above

CC(=O)/C=C/[C@H]1[C@](C)(O)[C@@H](O)[C@H](OC(C)=O)C2C(C)(C)CCC[C@@]21C (stereo not given in full)
inactive: all assays above

O=C(N/N=C/c1ccc(O)c(O)c1)c1cc2ccccc2cc1O
not listed: Tov-21-G
inactive: all other assays above

O=C(O)CCCCCC[C@H]1C(=O)NC(=O)N1CC[C@@H](O)C1CCCCC1
not listed: SKOV3
inactive: all other assays above

CC/C=C\C/C=C\C/C=C\CCCCCCCC(=O)OCC(O)COC1OC(CO)C(O)C(O)C1O (stereo not given)
inactive: all assays above
